# From PubChem BioAssay
# G9a block = inhibitors of human histone lysine methyltransferase G9a; Q96KQ7; G9a H3K9 monomethylation, AlphaScreen, 2 h; Potency, µM (series often up to 102 µM), for inactives: top-dose activity, negative = inhibition, hits mostly inhibitors; actives 8.8% (n = 350,000); also: potency is read from the fitted curve at half-maximal effect; % is scaled to controls: 0 for no effect and ±100 for the full control effect; nearly all actives have a fitted effect of over 75% in size
#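 Methyltransferase reactions run at room temperature for 2 h (20 nM enzyme, 500 nM biotin-H3K9 peptide, 20 uM SAM) after a 15 min compound preincubation; product detected by AlphaScreen beads and anti-H3K9me1 antibody.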
# BAZ2B inh = BAZ2B (human) inhibition. Q9UIF8. AlphaScreen BAZ2B-H3K14Ac peptide displacement. Potency, µM (doses to about 114 µM), without a hit: at the highest dose activity change, negative = inhibition, usual class: inhibitors. actives 4.4% (n = 360,000). AID 504333; also: potency is read from the fitted curve at half-maximal effect; % is scaled to controls: 0 for no effect and ±100 for the full control effect; nearly all actives have a fitted effect of over 60% in size
#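 Inhibition is scored as reduced AlphaScreen emission. The BAZ2B/b-H3(5-23)K14Ac complex (50 nM each) in PBS pH 7.4, 0.01% Tween-20 meets compound (up to 110 uM) for 30 min at RT before bead addition.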
# PLK1 PBD inh = blocks phosphopeptide binding to human PLK1 polo-box domain; Plk1 PBD binding of FITC phosphopeptide, fluorescence polarization; Potency, µM, for inactives: max response, negative = inhibition, actives largely listed as inhibitors; actives 2.8% (n = 360,000); also: potency is read from the fitted curve at half-maximal effect; series mostly up to about 57 µM; % is scaled to controls: 0 for no effect and ±100 for the full control effect; nearly all actives have a fitted effect of over 65% in size
# JMJD2A Tudor = inhibitors of human JMJD2A Tudor domain | Potency, µM (top dose mostly 114 µM), for inactives: at the highest dose activity change, negative = inhibition, hits mostly inhibitors | O75164 | AID 504339 | AlphaScreen JMJD2A-Tudor / H3K4me3 peptide binding | actives 4.4% (n = 390,000); also: potency is read from the fitted curve at half-maximal effect; % is scaled to controls: 0 for no effect and ±100 for the full control effect; nearly all actives have a fitted effect of over 50% in size
# Target sequence (O75164 whole entry, looked up, the tested form may be a part): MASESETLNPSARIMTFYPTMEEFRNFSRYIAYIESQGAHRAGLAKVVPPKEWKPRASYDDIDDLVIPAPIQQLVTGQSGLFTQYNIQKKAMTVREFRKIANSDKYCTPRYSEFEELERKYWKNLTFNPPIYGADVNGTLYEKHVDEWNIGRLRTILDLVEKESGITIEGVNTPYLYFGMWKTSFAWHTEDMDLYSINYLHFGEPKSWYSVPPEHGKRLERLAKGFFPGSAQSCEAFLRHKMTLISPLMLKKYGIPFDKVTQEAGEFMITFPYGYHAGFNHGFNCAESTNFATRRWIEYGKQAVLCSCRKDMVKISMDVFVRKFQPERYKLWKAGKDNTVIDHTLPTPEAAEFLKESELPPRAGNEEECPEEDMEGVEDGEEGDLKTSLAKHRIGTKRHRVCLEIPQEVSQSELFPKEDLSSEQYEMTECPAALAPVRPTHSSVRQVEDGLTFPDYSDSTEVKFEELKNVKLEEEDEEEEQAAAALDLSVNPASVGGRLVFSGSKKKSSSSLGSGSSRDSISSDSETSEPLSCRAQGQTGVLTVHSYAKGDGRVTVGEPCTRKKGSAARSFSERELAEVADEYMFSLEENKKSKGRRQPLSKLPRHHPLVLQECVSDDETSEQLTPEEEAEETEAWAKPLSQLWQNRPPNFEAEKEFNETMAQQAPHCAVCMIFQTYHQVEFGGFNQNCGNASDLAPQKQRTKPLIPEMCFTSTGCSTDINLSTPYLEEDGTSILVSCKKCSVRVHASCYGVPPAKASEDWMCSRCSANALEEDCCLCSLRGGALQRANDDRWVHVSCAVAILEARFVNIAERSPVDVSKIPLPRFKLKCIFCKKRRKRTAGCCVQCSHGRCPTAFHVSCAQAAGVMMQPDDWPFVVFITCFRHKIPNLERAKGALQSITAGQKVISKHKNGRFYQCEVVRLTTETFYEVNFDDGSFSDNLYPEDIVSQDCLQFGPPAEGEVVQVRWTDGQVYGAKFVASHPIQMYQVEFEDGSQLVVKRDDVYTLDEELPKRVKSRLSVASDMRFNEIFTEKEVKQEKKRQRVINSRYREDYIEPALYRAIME
# PI5P4K alpha inh = PI5P4K alpha (human) kinase inhibition | max response, % | PI5P4Kalpha enzyme, ADP-Glo luminescence, 60 min; active compounds read low | actives 1.2% (n = 330,000); active = max response of -50% or lower; inconclusive = between -30% and -50%; inactive = -30% or higher; also: value at the top dose of about 77 µM; % is scaled to controls: 0 for no effect and ±100 for the full control effect
#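 Single end-point luminescence (ADP-Glo) quantified ADP from PI5P4Kalpha turnover; ATP 5 microM final, 1 h at RT, 0.1% CHAPS and 0.28 mM EGTA in HEPES pH 7.4.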
# HP1b binding inh = HP1-beta chromodomain-methylated histone interaction inhibition. P83916. actives 0.56% (n = 390,000). Potency, µM (highest dose often 114 µM), without a hit: at the highest dose activity change, negative = inhibition, hits mostly inhibitors. AID 540317. AlphaScreen HP1-beta / biotin-H3K9me3 peptide binding; also: potency is read from the fitted curve at half-maximal effect; nearly all actives have a fitted effect of over 70% in size
#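 Compound inhibition of the preformed complex between 50 nM HP1-beta and 50 nM biotinylated H3K9me3 peptide was read by AlphaScreen. Buffer was PBS pH 7.4 with 0.01% Tween-20. Incubations ran 30 min at room temperature, with 10 ug/mL donor/acceptor beads.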
# An asterisk follows results filed as active; u = inconclusive; x = no result shown; [ ] = remark or other dose. Only some compounds are listed: those with a hit (about 12% of all), similar ones and a draw of the others. Unless noted, calls follow the shape of the dose curve; as a rule, active = well fitted curve in the direction sought with a large enough effect; inconclusive = small, poorly fitted or top-dose-only effect, or another doubt; inactive = no such curve, though single readings can be large; an effect the other way counts as inactive or inconclusive.
SMILES,G9a block,BAZ2B inh,PLK1 PBD inh,JMJD2A Tudor,PI5P4K alpha inh,HP1b binding inh
Cc1ccc(-c2nnc(SCc3ccccc3)o2)cc1,5%[59 µM],356%,x,193%,x,71%
COc1ccc(N2CCN(CCCn3c(=S)[nH]c4ccccc4c3=O)CC2)cc1,7%,28µM*,2%,u,6,27%
CSc1ccc(/C=N/N2CCN(C)CC2)cc1,-30%,u,-13%,u,-3,-10%
Cc1cnc(NC(=O)C2CC(=O)N(c3cccc(Cl)c3)C2)s1 (stereo unspecified),46%,-3%,4%,8%,-4,46%
O=C(N/N=C/c1ccoc1)c1ccc(Cl)cc1,45µM*,-35%,-11%,-16%,-10,14%
Cc1ccc(NC(=O)c2nc(-c3ccncc3)no2)c(Cl)c1,10%[59 µM],-21%,x,1%,x,51%
O=C(/C=C/c1ccccc1)N/C(=C/c1ccccc1)C(=O)Nc1ccc(C(=O)O)cc1,2%,-6%,27µM*,50µM*,-19,8%
CCN(CC)C(=O)CC(c1ccc2c(c1)OCO2)c1c(OC)cc(OC)c2ccc(=O)oc12 (stereo unspecified),-3%[59 µM],-35%,-7%,-34%,-6,4%
CCN1CCN(C(=S)c2ccc(Br)cc2)CC1,10%[0.501 µM],-13%,8.4µM*,-28%,x,u
Cc1ccc(C(=O)Oc2ccc(Br)cc2C(=S)N2CCOCC2)cc1,40µM*,-14%,u,-21%,0,u
C=CCn1c(COc2ccccc2)nnc1SCc1ccc(C#N)cc1,-1%,-5%,-22%,-10%[11.4 µM],-3,-3%
Cn1c(N)c(C(=O)Nc2ccc3ccccc3c2)sc1=S,7.1µM*,0%,u,-18%,x,-21%
C[C@H](CO)N1C[C@H](C)[C@@H](CN(C)Cc2ccc(Cl)c(Cl)c2)Oc2c(NS(=O)(=O)c3cn(C)cn3)cccc2C1=O,x,x,-8%,-25%,4,17%
c1ccc(C(c2c[nH]c3ccccc23)c2c[nH]c3ccccc23)nc1,u,45µM*,-1%,79µM*,8,-28%
COCc1nnc(NC(=O)c2cc(Cl)ccc2OC)s1,-40%[12.7 µM],19%,30µM*,-10%,x,14%
CC(C)C(=O)NC(=S)Nc1sc2c(c1C(N)=O)CCCC2,4µM*,-27%,19µM*,u,-54*,u
Cc1ccc(-n2nnnc2SCC(=O)NCCc2ccccc2)cc1C,-3%[59 µM],4%,x,6%,x,34%
COc1ccc(C(=O)N/N=C(\C)c2ccc3c(c2)C2C=CCC2C(c2ccccc2)N3)cc1 (stereo unspecified),7.9µM*,u,u,u,u,-9%
COc1ccc(F)cc1C(=O)C1CCCN(Cc2cnc(N3CCCC3)s2)C1 (stereo unspecified),x,-9%,-22%,-15%,0,11%[57 µM]
COc1cc(N)ccc1NC(=O)c1cccs1,8.9µM*,6%,-8%,-33%,6,31%
Cc1ccc(C(=O)c2sc3c(c2N)c(=O)[nH]c(=O)n3CCc2ccccc2)cc1,19%[59 µM],13%,-2%,-4%,-1,18%
COc1ccc(CCN(C)C2CCCN(S(=O)(=O)c3ccccc3F)C2)cc1OC (stereo unspecified),29%,-31%,-4%,-17%,2,19%
COc1ccc(NC(=O)C2CC(c3ccccc3O)=NO2)cc1OC (stereo unspecified),45µM*,3%,1%,-12%,-2,32%
CC1CCN(C(=O)CSc2nc3ccccc3s2)CC1,u,3%,-19%,3%,-5,43%
O=C(O)c1cccc(N2C(=O)/C(=C/c3ccc([N+](=O)[O-])cc3)C=C2c2ccccc2)c1,16µM*,40µM*,u,25µM*,-23,-26%
SMILES,G9a block,BAZ2B inh,PLK1 PBD inh,JMJD2A Tudor,PI5P4K alpha inh,HP1b binding inh
COc1cccc(C2=CC(c3ccc(N(C)C)cc3)n3ncnc3N2)c1 (stereo unspecified),40µM*,4%,x,x,x,x
CCOc1cc(/C=N/N=C2/NC(=O)C(CC(=O)O)S2)ccc1OS(=O)(=O)c1ccc(C)cc1 (stereo unspecified),11%,u,-9%,-7%,u,26%
c1ccc(OCCOCCN2CCN(C(c3ccccc3)c3ccccc3)CC2)cc1,10µM*,50µM*,-15%,0.89µM*,3,u
CCc1ccccc1N1CC(c2nc3ccccc3n2Cc2cccc(C)c2)CC1=O (stereo unspecified),1µM*,-23%,x,-33%,x,8%
COc1ccc(-c2nc(-c3cccs3)c(-c3cccs3)[nH]2)cc1O,u,45µM*,-5%,u,-14,-39%
COc1cc(Br)c(-c2sc(Nc3ccccc3)n[n+]2-c2ccc(F)cc2)cc1OC,u,u,-29%,79µM*,-24,-5%
COC(=O)c1ccc(NC(CC(C)C)C(=O)OC)c([N+](=O)[O-])c1 (stereo unspecified),40µM*,u,0%,u,2,-13%
O=C(CSc1n[nH]c(-c2ccncc2)n1)Nc1ccccc1Cl,50µM*,7%,-12%,-7%,-2,8%
O=[N+]([O-])c1ccc(N/N=C2\CC3CC=CC23)c([N+](=O)[O-])c1 (stereo unspecified),14µM*,3.2µM*,-14%,14µM*,-26,14µM*
COC(=O)c1cc(NCc2ccccc2F)ccc1N1CCOCC1,45µM*,-12%,-6%,-25%,x,9%
Cc1cc2nc(-c3ccco3)c(CC(C)(C)C)n2c(C)c1Br,x,x,-26%,x,-20,x
CCCNC(=O)C1CCN(S(=O)(=O)c2cccs2)CC1,-1%,-3%,-1%,-12%,-3,32%
COC(=O)c1scc(S(=O)(=O)C(C)C)c1N/N=C(\C#N)C(=O)c1ccc(Cl)cc1,50µM*,-33%,-12%,u,-19,-6%
O=C(NC(=S)Nc1cccnc1)c1ccccc1,79µM*,4%,-6%,11%,2,3%
O=S(=O)(/N=C(/NS(=O)(=O)c1ccccc1)c1ccccc1)c1ccccc1,u,-3%,-6%,-18%,0,38%
C#CCOCCOCCOCCNc1nc(N2CCN(C(=O)[C@H](CCC(=O)O)n3cc(CN)nn3)CC2)nc(N2CCN(C(=O)[C@H](CCC(=O)O)n3cc([C@@H](N)[C@H](C)CC)nn3)CC2)n1,x,x,-14%,79µM*,-7,6%
O=C(c1ccccc1)c1coc2ccc(O)c(Cl)c12,u,-39%,-9%,-19%,x,-1%
O=C(c1cccs1)n1nc(-c2ccccc2)nc1NCc1ccco1,-2%[59 µM],3%,27µM*,u,-10,-8%
Cc1cc(C(=O)Nc2ccc(N3CCCC3)c(Cl)c2)ccc1[N+](=O)[O-],-7%[59 µM],28µM*,-5%,25µM*,9,u
CCOC(=O)c1ccccc1NC(=O)COC(=O)C(CC)Oc1ccccc1 (stereo unspecified),x,x,-4%,x,-1,x
CC(C)C(NC(=O)c1ccccc1)C(=O)OCn1nnc2ccccc2c1=O (stereo unspecified),12%[12.7 µM],11%,-4%,-10%,-1,71%
